BoNT-F LC inh – BoNT/F light chain protease inhibitors, primary screen, biochemical, flow cytometry, MLPCN library. AID 588497, 2011. inhibition, % at 10 µM. 0.22% of 360,000 active. Multiplex microsphere protease cleavage assay. Botulinum neurotoxin type F light chain protease (Clostridium botulinum); in the data active means inhibition above about 35%, passing the limit was not always enough; inconclusive means no clear call, values can overlap the other calls; further: plate controls were buffer without enzyme for full effect and enzyme alone for no effect
BoNT-A LC inh2 – BoNT/A light chain protease inhibitors, primary screen, biochemical, flow cytometry, MLPCN library; Botulinum neurotoxin type A light chain protease (Clostridium botulinum A str. ATCC 3502); multiplex microsphere protease substrate cleavage; inhibition, % at 10 µM; 0.17% of 360,000 active; AID 588499, 2011; further: plate controls were buffer without enzyme for full effect and enzyme alone for no effect
BJeLR lethal – MLPCN primary cell-based screen for lethality selective to Ras in HRASV12 cells; 0.17% of 300,000 active; BJeLR (HRASV12) viability, CellTiter-Glo ATP luminescence, 48 h; inhibition, % (test concentration not listed); in the data active means inhibition above about 50%; inconclusive means no clear call, values can overlap the other calls
Autofluor counter – counter-screen for toxin protease inhibitors: compound fluorescence; AID 624483; compound autofluorescence counterscreen, microsphere flow cytometry; stronger effect = higher value; 3.1% of 360,000 active; fluorescence intensity (test concentration not listed); in the data active means fluorescence intensity above about 16000; inconclusive means no clear call, values can overlap the other calls
Anthrax LF inh2 – Bacillus anthracis LF protease inhibitors, primary screen, biochemical, multiplex microsphere, MLPCN library; AID 588501, 2011; inhibition, % at 10 µM; multiplex microsphere protease cleavage assay; Lethal factor (Bacillus anthracis), P15917; 0.12% of 360,000 active; further: plate controls were buffer without enzyme for full effect and enzyme alone for no effect
BH1578 lux ind – inducers of Vibrio cholerae quorum light production without autoinducers, primary screen, BH1578 luxS cqsA deficient, single point | V. cholerae BH1578 lux reporter, luminescence, 6 h | activation, % at 18.7 µM | 0.16% of 350,000 active | AID 588436, 2011; in the data active means activation mostly above about 9.7%, no sharp cut-off; inconclusive means no clear call, values can overlap the other calls; inactive means mostly below about 3.7%
The depositor's hits bear a star. Hits are enriched below; roughly 3.7% of the tested compounds scored in any of these assays. Unless noted, no stated cut-off is given here; in the data, active means inhibition above about 30%; inconclusive means no clear call, values can overlap the other calls; inactive means below that.

What do the screens show for `O=C(N/N=C/c1c(O)ccc2ccccc12)c1cccnc1`?
BoNT-F LC inh: -7.6; BoNT-A LC inh2: 5.6; BJeLR lethal: 35.4; Autofluor counter: 3903; Anthrax LF inh2: -5.7; BH1578 lux ind: inactive

How did CC(C)(C)c1ccc(C(=O)c2c[nH]c(C(=O)NCc3cccnc3)c2)cc1 do in these assays?
BoNT-F LC inh: -0.3; BoNT-A LC inh2: 4.0; BJeLR lethal: 3.8; Autofluor counter: 9456; Anthrax LF inh2: 4.2; BH1578 lux ind: -0.2

Results for COc1cc2c(cc1OC)C(=O)CCC2 ?
BoNT-F LC inh: -16.8; BoNT-A LC inh2: -0.4; Autofluor counter: 3962; Anthrax LF inh2: -8.7; BH1578 lux ind: inactive

Results for COc1ccc(S(=O)(=O)O/N=C2\CCSc3ccc(C)cc32)cc1 ?
BoNT-F LC inh: -9.4; BoNT-A LC inh2: -7.0; BJeLR lethal: 0.9; Autofluor counter: 21946*; Anthrax LF inh2: -0.6; BH1578 lux ind: inactive

How did Cc1ccc(C)c(OCC(=O)Nc2nc3ccc([N+](=O)[O-])cc3s2)c1C do in these assays?
BoNT-F LC inh: -1.1; BoNT-A LC inh2: inconclusive; BJeLR lethal: -3.9; Autofluor counter: 22520*; Anthrax LF inh2: -0.9; BH1578 lux ind: inactive

Results for COc1ccc(S(=O)(=O)Nc2ccccc2SC)cc1C ?
BoNT-F LC inh: -0.7; BoNT-A LC inh2: -0.8; BJeLR lethal: 4.5; Autofluor counter: 23520*; Anthrax LF inh2: -1.1; BH1578 lux ind: inactive

What do the screens show for `CS(=O)(=O)c1cnc2c(-c3ccc(F)cc3)cnn2c1N`?
BoNT-F LC inh: -2.8; BoNT-A LC inh2: inconclusive; BJeLR lethal: -4.0; Autofluor counter: 20368*; Anthrax LF inh2: -0.2; BH1578 lux ind: -3.8

What do the screens show for `Cc1ccc(-c2csc3nnc(SCC(=O)Nc4nsc(-c5ccccc5)n4)n23)cc1`?
BoNT-F LC inh: 3.8; BoNT-A LC inh2: inconclusive; BJeLR lethal: -5.1; Autofluor counter: 21990*; Anthrax LF inh2: -1.3; BH1578 lux ind: inactive

How did Cc1cc(C)nc(NC(=O)c2ccc(Br)cc2)n1 do in these assays?
BoNT-F LC inh: inconclusive; BoNT-A LC inh2: -8.2; BJeLR lethal: -3.5; Autofluor counter: 4483; Anthrax LF inh2: 2.2; BH1578 lux ind: 0.8

What do the screens show for `C=CCNC(=O)c1cc(-c2ccc(Br)cc2)on1`?
BoNT-F LC inh: -0.5; BoNT-A LC inh2: -0.5; BJeLR lethal: -1.2; Autofluor counter: 22477*; Anthrax LF inh2: 0.7; BH1578 lux ind: inactive

How did O=C(Nc1cccc(C(F)(F)F)c1)c1ccc2nc(-c3ccco3)c(-c3ccco3)nc2c1 do in these assays?
BoNT-F LC inh: -6.9; BoNT-A LC inh2: 63.4*; BJeLR lethal: -5.3; Autofluor counter: 3371; Anthrax LF inh2: 28.5; BH1578 lux ind: -0.6

What do the screens show for `CCOC(=O)C1C(=O)NC(SC)=C(C#N)C1c1ccccc1F` (stereo not drawn)?
BoNT-F LC inh: 0.9; BoNT-A LC inh2: 0.3; BJeLR lethal: 6.4; Autofluor counter: 22567*; Anthrax LF inh2: -1.5; BH1578 lux ind: inactive

Results for CCCOc1ccc(/C=c2\sc3ncnn3c2=O)cc1 ?
BoNT-F LC inh: 1.0; BoNT-A LC inh2: 0.6; BJeLR lethal: 4.1; Autofluor counter: 4162; Anthrax LF inh2: -4.2; BH1578 lux ind: inactive

Results for Cc1ccc(Cc2nc(-c3cccnc3)no2)cc1 ?
BoNT-F LC inh: 0.8; BoNT-A LC inh2: -0.2; BJeLR lethal: -5.1; Autofluor counter: 1981; Anthrax LF inh2: 0.2; BH1578 lux ind: -0.4

Results for CC(Oc1ccccc1F)C(=O)NNC(=O)Cc1ccc(S(=O)(=O)N2CCOCC2)s1 (stereo not drawn) ?
BoNT-F LC inh: 86.4*; BoNT-A LC inh2: 99.7*; Autofluor counter: 6061; Anthrax LF inh2: 108.8*; BH1578 lux ind: inactive

What do the screens show for `Cc1cc(C)c(S(=O)(=O)N2CCN(C(=O)c3cc4ccccc4oc3=O)CC2)c(C)c1`?
BoNT-F LC inh: -10.4; BoNT-A LC inh2: -0.4; Autofluor counter: 4069; Anthrax LF inh2: -5.9; BH1578 lux ind: 0.0

How did Cc1noc(C)c1C(=O)Nc1sc2c(c1C(N)=O)CCC2 do in these assays?
BoNT-F LC inh: 8.2; BoNT-A LC inh2: 0.3; BJeLR lethal: -4.9; Autofluor counter: 10966; Anthrax LF inh2: -4.8; BH1578 lux ind: inactive

Results for Cc1ccc(NC2=NC(c3ccc(O)cc3)n3c(nc(C)cc3=O)N2)cc1 (stereo not drawn) ?
BoNT-F LC inh: -3.7; BoNT-A LC inh2: inconclusive; BJeLR lethal: -1.6; Autofluor counter: 22829*; Anthrax LF inh2: 0.8; BH1578 lux ind: inactive

Results for CCCCn1c(O)c(C(CC)=Nc2ccc(OCC)cc2)c(=O)[nH]c1=O ?
BoNT-F LC inh: -4.2; BoNT-A LC inh2: -0.9; BJeLR lethal: 0.1; Autofluor counter: 16712*; Anthrax LF inh2: 1.3; BH1578 lux ind: inactive

How did CCOC(=O)[C@]12CCC=C1N(Cc1ccco1)C(=O)[C@H](CC(=O)NCC1CCCCC1)C2 do in these assays?
BoNT-F LC inh: 1.1; BoNT-A LC inh2: -0.9; Autofluor counter: 6283; Anthrax LF inh2: -4.8

How did Cc1cc(Br)cn2c(Cc3ccsc3)c(-c3ccc(F)cc3)nc12 do in these assays?
BoNT-F LC inh: 2.1; BoNT-A LC inh2: 1.9; Autofluor counter: 5694; Anthrax LF inh2: -2.0

Results for O=C(Nc1ccccc1)C1CCN(S(=O)(=O)c2cccs2)CC1 ?
BoNT-F LC inh: -1.7; BoNT-A LC inh2: 1.7; Autofluor counter: 8563; Anthrax LF inh2: 4.7; BH1578 lux ind: inactive

What do the screens show for `Cc1nnc(SCCn2c(N3CC(C)CC(C)C3)nc3c2c(=O)[nH]c(=O)n3C)s1` (stereo not drawn)?
BoNT-F LC inh: -5.1; BoNT-A LC inh2: -2.5; BJeLR lethal: 8.3; Autofluor counter: 23049*; Anthrax LF inh2: -0.8; BH1578 lux ind: 1.3

Results for CC1(C(=O)Nc2cccc(C#N)c2)CCN1C(=O)C1(c2ccccc2)CC1 (stereo not drawn) ?
BoNT-F LC inh: -4.7; BoNT-A LC inh2: 0.2; Autofluor counter: 3406; Anthrax LF inh2: -0.9; BH1578 lux ind: inactive

What do the screens show for `Cc1ccc(CNC(=O)CSc2c3c(nc4cc(Cl)ccc24)CCCC3)o1`?
BoNT-F LC inh: -8.4; BoNT-A LC inh2: 2.1; BJeLR lethal: -10.3; Autofluor counter: 9950; Anthrax LF inh2: 7.3; BH1578 lux ind: 25.8*

Results for CCN1C(=O)/C(=C/N2CCc3ccccc3C2)SC1=S ?
BoNT-F LC inh: inconclusive; BoNT-A LC inh2: -49.5; BJeLR lethal: -4.8; Autofluor counter: 16177*; Anthrax LF inh2: -4.9; BH1578 lux ind: -1.3

How did CC1=C(C(=O)N2CCCCCC2)CC(CC(=O)NC2CCCC2)C(=O)N1Cc1ccc(F)cc1 (stereo not drawn) do in these assays?
BoNT-F LC inh: -0.4; BoNT-A LC inh2: 0.2; Autofluor counter: 5275; Anthrax LF inh2: -12.4

Screening data from PubChem.
